# Screening data (PubChem BioAssay)
# Rows were chosen to be rich in hits. Some 5.9% of all compounds tested hit in one or more screens of this group.
# RORgamma inh: blocks mouse ROR gamma transcriptional activity. P51450. Drosophila S2 Gal4-RORgamma UAS-luciferase reporter, 20 h. Potency, µM (series often up to 53.6 µM), for inactives: at the top dose activity change, negative = inhibition, usual class: inhibitors. actives 5.4% (n = 310,000); further: on the % scale 0 is the no-effect control and ±100 the full control effect; nearly all actives have a fitted effect of over 60% in size
# Target sequence (P51450 whole entry, looked up, the tested form may be a part): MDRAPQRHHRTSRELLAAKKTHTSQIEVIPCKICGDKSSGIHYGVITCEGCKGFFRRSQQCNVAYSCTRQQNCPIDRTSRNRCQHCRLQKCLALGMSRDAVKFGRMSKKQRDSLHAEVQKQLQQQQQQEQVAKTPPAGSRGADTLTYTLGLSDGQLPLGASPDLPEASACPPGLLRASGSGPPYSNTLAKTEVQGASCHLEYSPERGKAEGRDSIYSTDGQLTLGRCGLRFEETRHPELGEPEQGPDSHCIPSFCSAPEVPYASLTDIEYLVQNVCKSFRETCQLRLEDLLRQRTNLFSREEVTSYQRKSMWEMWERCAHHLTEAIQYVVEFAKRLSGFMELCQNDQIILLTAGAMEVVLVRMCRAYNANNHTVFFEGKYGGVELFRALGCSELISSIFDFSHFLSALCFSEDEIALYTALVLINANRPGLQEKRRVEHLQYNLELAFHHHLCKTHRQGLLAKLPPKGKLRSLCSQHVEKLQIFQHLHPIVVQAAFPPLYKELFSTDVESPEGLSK
#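 ROR gamma transcriptional activity was tracked as Gal4-UAS luciferase output in stably transfected Drosophila Schneider cells, with compound added 1 hr before 700 uM copper sulfate induction and a 20 hr ambient-temperature incubation.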
# GLP1R ag: GLP-1 receptor (human) agonism; Potency, µM (titrated, usually from 45.6 µM), for the others: top-dose activation, most hits filed as activators; AID 624172; HEK293 GLP-1R CRE-luciferase, luminescence, 4-6 h; cells express a hypersensitive GLP-1R form; actives 0.007% (n = 380,000); P43220; further: % of control where 0% means no effect
# GLP-1R inv ag: acts as inverse agonist at human GLP-1 receptor. actives 1.6% (n = 410,000). P43220. Potency, µM (titrated, usually from 38.3 µM), inactives show at the highest dose activity change, negative = inhibition, hits mostly inhibitors. AID 624417. HEK293 GLP-1R CRE-luciferase, luminescence, 24 h; GLP-1R form is constitutively active; further: on the % scale 0 is the no-effect control and ±100 the full control effect; nearly all actives have a fitted effect of over 55% in size
#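 Readout was luciferase luminescence, measured 12 min after detection reagent at room temperature. Beforehand, GLP-1R reporter HEK293 cells had sat 12 h, then received compounds for 24 hr at 37 deg C.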
# HEK293 tox: cytotoxic in the GLP-1 receptor inverse agonist counter-screen; AID 624418; HEK293 cAMP-luciferase reporter cells, luminescence, 24 h; Potency, µM (doses to about 38.3 µM), for inactives: at the top dose activity change, negative = inhibition, actives largely listed as inhibitors; actives 0.13% (n = 410,000);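 further: loss of luciferase light is scored as toxicity; on the % scale 0 is the no-effect control and ±100 the full control effect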
#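 To flag toxic compounds, the library was rerun on cells for 24 hr at 37 deg C and 5% CO2. Viability-linked luminescence was captured 12 min after adding luciferase detection reagent.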
# Gal4-VP16 FLuc: inhibits Gal4-VP16 luciferase reporter, ROR gamma counter-screen; actives 3.5% (n = 310,000); Drosophila S2 Gal4-VP16 UAS-luciferase, luminescence, 20 h; Potency, µM (titrated, usually from 53.6 µM), for inactives: at the highest dose activity, negative = inhibition, usual class: inhibitors; AID 2546;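 further: Gal4-VP16 expression switched on by copper sulfate through the metallothionein promoter; on the % scale 0 is the no-effect control and ±100 the full control effect; nearly all actives have a fitted effect of over 50% in size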
# An asterisk follows results filed as active; u = inconclusive; x = no result shown; [ ] = dose if it differs, or a comment. The call rests on the fitted dose curve; in most records, active means well fitted curve in the direction sought with a large enough effect; inconclusive means small, poorly fitted or top-dose-only effect, or another doubt; inactive means no such curve, though single readings can be large; an effect the other way counts as inactive or inconclusive. Potency means the concentration at half of the fitted maximal effect.
SMILES,RORgamma inh,GLP1R ag,GLP-1R inv ag,HEK293 tox,Gal4-VP16 FLuc
Fc1ccc(-c2csc(N3CCC(c4ccccc4)C3)n2)cc1 (stereo not given),-43%,-2%,5%,9%,5%
COc1ccc(-c2cn(-c3ccc(C)c(C)c3)c(=S)[nH]2)cc1OC,u,6%,20%,3%,13µM*
CCOC(=O)N1CCC2(CC1)C(C#N)=C(N)Oc1c2sc2nc(C)cc(C)c12,8.9µM*,u,-2%,-25%,u
Cc1cc(C)nc(-n2nc(C)cc2NC(=O)CN2CCc3ccccc3C2)n1,0.79µM*,10%,u,5µM*,2.8µM*
Cc1cccc(C)c1NC(=O)c1cc(S(=O)(=O)N2CCc3ccccc32)cn1C,19%,11%,1%,17%,-9%
COc1cc2c(cc1OC)C(c1ccc(-c3ccc(Cl)c(Cl)c3)o1)=NCC2,13µM*,u,0%,3%,u
CC1CN=C(c2cccn2Cc2ccc(F)cc2Cl)O1 (stereo not given),6.3µM*,3%,u,-14%,u
COc1ccc(-c2cnnc(N/N=C/c3ccc(O)cc3)n2)cc1,3%,9%,47%,-21%,0%
CC1=NN(c2ccccc2C(=O)O)C(=O)C1N=Nc1ccccc1 (stereo not given),26%,-1%,15%,-24%,-9%
CSc1ccc(NC(=O)Nc2cc(C)ccn2)cc1,8.9µM*,-1%,-6%,16%,u
O=C(O)c1ccccc1C(=O)Nc1ccc(-n2ccc(C(F)(F)F)n2)cc1,26%,1%,13%,-5%,-1%
Cc1cc(C(=O)CN2C(=O)C3CC=CCC3C2=O)c(C)n1-c1ccccc1 (stereo not given),u,-8%,u,-9%,13µM*
CCc1c(C)sc2c1CCN(Cc1ccccc1)C2c1ccccc1 (stereo not given),x,x,u,0%,x
Cc1ccc2oc(-c3ccc(Cl)cc3)c(O)c(=O)c2c1,x,x,-15%,1%,x
O=C(Nc1ccc2nc(SCCOc3ccccc3Cl)sc2c1)c1cccs1,x,x,u,-3%,x
COc1cc2c(cc1OC)[C@@H](Cc1cc(OC)c(OC)c(OC)c1)[N@+](C)(CCCOC(=O)CC/C=C/CCC(=O)OCCC[N@+]1(C)CCc3cc(OC)c(OC)cc3[C@H]1Cc1cc(OC)c(OC)c(OC)c1)CC2,x,0%,x,x,x
CC1=C/C(=N\OS(=O)(=O)c2ccccc2)C(C)=CC1=O,1.1µM*,-14%,u,-31%,2.5µM*
CSc1ccccc1NC(=O)Cc1ccccc1,10%,2%,u,-3%,17%
Cn1c(-c2ccc(C(C)(C)C)cc2)n[nH]c1=S,3.2µM*,-2%,-28%,-13%,5.6µM*
COCC1CCCCN1C(=O)c1cc(COc2ccc3ncccc3c2)on1 (stereo not given),-40%,3%,8%,-4%,7.1µM*
C/C(CC(=O)Nc1ccc(N(C)C)cc1)=N\NC(=O)c1ccc(Cl)cc1Cl,11µM*,1%,8%,16%,-11%
O=C(COc1ccccc1Cl)Nc1ccc(N2CCCC2)cc1,0%,14%,48%,-21%,1%
O=C(NC(=S)Nc1c(F)cc(F)cc1Br)c1ccc2c(c1)OCCO2,7.9µM*,0%,19%,-15%,u
O=C(N/N=C1/C[C@@H](O)[C@@H](O)[C@@H]2[C@@H]3C(=O)N(c4cccc(Oc5ccccc5)c4)C(=O)[C@H]3CC[C@H]12)OCc1ccccc1,8%[10 µM],x,x,x,7%[10 µM]
Cc1cccc(OCCCC(=O)N2CCCCCC2)c1C,0%,21%,8.9µM*,0%,-5%
SMILES,RORgamma inh,GLP1R ag,GLP-1R inv ag,HEK293 tox,Gal4-VP16 FLuc
CCN(CC)CCSc1nnc2c3cc(C)ccc3n(Cc3ccccc3)c2n1,-18%,24%,13µM*,u,-6%
Cc1ccc(NS(=O)(=O)c2c(C)nc3sc(C)c(C)n3c2=O)cc1F,x,x,-13%,1%,x
CN(NC(=O)c1ccccc1)c1ncc(C(F)(F)F)cc1Cl,1%,2%,2%,9%,-23%
COc1cc(NC(=O)c2ccccc2)c(OC)cc1NC(=O)Cc1ccc(Br)cc1,u,1%,-22%,-5%,11µM*
O=C1N/C(=N/O)S/C1=C/c1cccc([N+](=O)[O-])c1,16%,0%,7%,7%,-10%
COc1ccc(CNC(=O)CN2CCC(C(=O)c3ccc(OC)cc3)CC2)cc1,37%,-6%,10µM*,u,-3%
O=C(Oc1c(Cl)cc(Cl)c2cccnc12)c1cccc([N+](=O)[O-])c1,0.28µM*,2%,13µM*,u,x
C=C[C@@]1(C)CC(=O)[C@@]2(O)[C@@]3(C)[C@@H](O)CCC(C)(C)[C@@H]3[C@H](OC(=O)CCN(C)C)[C@H](OC(C)=O)[C@@]2(C)O1,3%,x,x,x,2%
Cc1cc2oc3c(c(=O)c2cc1C)C1(C(=O)N(C)c2ccccc21)N(CCO)C3=O (stereo not given),x,x,9%,-4%,x
CC1=NN(c2ccc(C)c(C)c2)C(=O)/C1=C\C=C\c1ccc([N+](=O)[O-])o1,10µM*,-1%,u,u,u
NC(CC(=O)Nc1ccc(Oc2cc(F)c(F)cc2Br)cc1)C(=O)O (stereo not given),16%,x,x,x,0%
O=C(CSc1nc(-c2ccccc2)nc2ccccc12)Nc1nccs1,11µM*,-2%,5%,-6%,u
CCOc1ccc(NC(=O)c2ccncc2)cc1,22%,-5%,8%,-15%,-2%
O=C(N/C(=C\c1ccc(Cl)cc1)C(=O)N1CCCCC1)c1ccco1,15%,10%,10µM*,-4%,14%
CN(C)S(=O)(=O)N(CC(=O)NCCSCc1ccc(Cl)cc1)c1ccccc1,12%,15%,8.9µM*,5%,-10%
CC12CCC(C(=O)N(CSC(=S)N/N=C\c3ccccc3Cl)C1=O)C2(C)C (stereo not given),u,-4%,u,-25%,0%
Cc1cnc(NC(=O)Cc2ccccc2Cl)s1,-26%,5%,7%,2%,6%
COc1ccc(-c2cc3nc[nH]c(=O)c3s2)cc1,-32%,-2%,9%,-5%,-15%
CS[C@@H]1SC[C@H]2C(=O)N(C)C(C(C)C)C(=O)OC[C@@H](NC(=O)c3cnc4ccccc4n3)C(=O)N[C@@H](C)C(=O)N(C)[C@H]1C(=O)N(C)C(C(C)C)C(=O)OC[C@@H](NC(=O)c1cnc3ccccc3n1)C(=O)N[C@@H](C)C(=O)N2C (stereo not given in full),0.04µM*,x,x,x,-1%
Cc1ccccc1C(=O)NNc1ncnc2c1cnn2C,u,5%,-6%[0.307 µM],16%[0.307 µM],-1%
CS(=O)(=O)c1ccc(C(=O)OCC(=O)NC(=O)C2COc3ccccc3O2)cc1[N+](=O)[O-] (stereo not given),x,-1%,14%,-12%,x
Cc1nc(NCc2ccccc2)c2nc(-c3ccccc3)n(CCN3CCCC3)c2n1,-23%,x,x,x,6%
CN(C)c1ccc(CN(Cc2ccco2)C(=O)c2ccc(C(C)(C)C)cc2)cc1,x,x,11µM*,0%,x
Cc1[nH]nc2c1C(c1ccc(F)cc1)C(C#N)=C(N)O2 (stereo not given),30%,-6%,1%,-6%,-5%
